Source: PubChem BioAssay
Activity calls are given as the source filed them.

Experiments:
[1] = E. coli DRC41 culture turbidity changes, primary screen, E. coli filamentation inducer project, strain DRC41, OD650, 48 h (AID 1152);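 further: E. coli MC1000 strain DRC41 lacking acrAB efflux pump and sulA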; settings: E. coli DRC41 (acrAB sulA), higher = more signal, called active from +8 up or from −8 down
[2] = small-molecule binders of probe aLefty1, primary screen, biochemical, small-molecule microarray, 635/667 nm fluorescence (AID 1153); settings: higher = more signal;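 further: score merges spot fluorescence with signal-to-noise ratio from the scanned slide images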
[3] = PSAC antagonists in infected red cells, primary screen, cell-based, P. falciparum Indochina, OD700, 1 h (AID 1154); settings: P. falciparum Indochina infected RBC osmotic lysis, higher = more signal, called active from +8 up or from −8 down
[4] = PSAC antagonists in infected red cells, primary screen, cell-based, P. falciparum Indochina, OD700, 2 h (AID 1155);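 further: lysis reports solute entry through the parasite surface anion channel PSAC; channel blockers reduce lysis of infected cells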; settings: P. falciparum Indochina infected erythrocytes, osmotic lysis OD700; higher = more signal, called active from +8 up or from −8 down
[5] = osmotic lysis modulators in infected erythrocytes, primary screen, PSAC antagonist project, cell-based, P. falciparum Indochina, OD700, 3 h (AID 1156); settings: higher = more signal, called active from +8 up or from −8 down
[6] = PSAC antagonists in infected red cells, primary screen, cell-based, P. falciparum Indochina, OD700, 18 h (AID 1157); settings: P. falciparum Indochina infected erythrocytes, osmotic lysis OD700, 18 h; higher = more signal, called active from +8 up or from −8 down
[7] = modulators of S6 phosphorylation in cells, primary screen, cell-based, A549, cytoblot, luminescence, serum-stimulated (AID 1158); settings: A549 phospho-S6 cytoblot, 5 h, higher = more signal;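 further: serum-stimulated A549 lung adenocarcinoma cells; signal is phosphorylated S6 detected by cytoblot immunostaining with HRP secondary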
[8] = target: NADPH oxidase 2 (Homo sapiens) (UniProt P04839); assay: NOX2-dependent H2O2 signal modulators, primary screen, NOX inhibitor project, cell-based, HEK293-NOX2, PMA-stimulated, Amplex Red fluorescence (AID 1159); settings: 45 min, higher = more signal, called active from +8 up or from −8 down; further: test concentration not given here
Sequence of NADPH oxidase 2 (Homo sapiens) (P04839 whole entry, looked up): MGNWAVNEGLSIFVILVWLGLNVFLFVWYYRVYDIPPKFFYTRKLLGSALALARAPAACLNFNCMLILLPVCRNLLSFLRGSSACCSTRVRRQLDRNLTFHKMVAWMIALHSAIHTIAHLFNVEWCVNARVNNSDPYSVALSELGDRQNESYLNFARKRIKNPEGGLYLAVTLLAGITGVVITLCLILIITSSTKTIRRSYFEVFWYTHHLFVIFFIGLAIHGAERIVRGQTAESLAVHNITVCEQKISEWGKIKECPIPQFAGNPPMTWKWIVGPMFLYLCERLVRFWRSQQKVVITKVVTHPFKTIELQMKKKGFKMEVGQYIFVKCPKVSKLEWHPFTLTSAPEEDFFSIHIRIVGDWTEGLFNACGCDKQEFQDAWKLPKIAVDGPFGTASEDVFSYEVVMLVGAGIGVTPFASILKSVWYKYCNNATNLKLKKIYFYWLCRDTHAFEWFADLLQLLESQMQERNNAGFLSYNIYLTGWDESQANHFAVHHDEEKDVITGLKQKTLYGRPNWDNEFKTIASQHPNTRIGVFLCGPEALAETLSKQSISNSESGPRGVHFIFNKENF

[9] = target: NADPH oxidase 4 (Homo sapiens) (UniProt Q9NPH5); assay: NOX4-dependent H2O2 signal modulators, primary screen, NOX inhibitor project, cell-based, HEK293-NOX4, tetracycline-induced, Amplex Red fluorescence (AID 1160); settings: 45 min, higher = more signal, called active from +8 up or from −8 down
Sequence of NADPH oxidase 4 (Homo sapiens) (Q9NPH5 whole entry, looked up): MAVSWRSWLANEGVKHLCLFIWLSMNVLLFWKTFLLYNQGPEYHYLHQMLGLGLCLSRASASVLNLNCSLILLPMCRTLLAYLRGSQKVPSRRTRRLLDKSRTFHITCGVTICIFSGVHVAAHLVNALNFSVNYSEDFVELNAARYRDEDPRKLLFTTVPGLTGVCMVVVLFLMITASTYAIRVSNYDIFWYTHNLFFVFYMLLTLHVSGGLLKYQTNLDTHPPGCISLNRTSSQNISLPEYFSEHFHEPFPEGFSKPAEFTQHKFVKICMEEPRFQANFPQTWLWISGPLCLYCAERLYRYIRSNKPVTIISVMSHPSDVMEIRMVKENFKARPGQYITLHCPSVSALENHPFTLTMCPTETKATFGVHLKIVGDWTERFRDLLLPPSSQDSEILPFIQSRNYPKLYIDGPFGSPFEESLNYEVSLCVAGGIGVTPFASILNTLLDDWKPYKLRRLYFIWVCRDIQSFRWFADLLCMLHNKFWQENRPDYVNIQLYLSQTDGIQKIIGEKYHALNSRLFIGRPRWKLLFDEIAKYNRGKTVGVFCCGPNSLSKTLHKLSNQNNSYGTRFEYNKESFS

[10] = target: NADPH oxidase 5 (Homo sapiens) (UniProt Q96PH1); assay: NOX5-dependent H2O2 signal modulators, primary screen, NOX inhibitor project, cell-based, HEK293-NOX5, Amplex Red fluorescence (AID 1161); settings: HEK293-NOX5, ionomycin, 45 min, higher = more signal
Sequence of NADPH oxidase 5 (Homo sapiens) (Q96PH1 whole entry, looked up): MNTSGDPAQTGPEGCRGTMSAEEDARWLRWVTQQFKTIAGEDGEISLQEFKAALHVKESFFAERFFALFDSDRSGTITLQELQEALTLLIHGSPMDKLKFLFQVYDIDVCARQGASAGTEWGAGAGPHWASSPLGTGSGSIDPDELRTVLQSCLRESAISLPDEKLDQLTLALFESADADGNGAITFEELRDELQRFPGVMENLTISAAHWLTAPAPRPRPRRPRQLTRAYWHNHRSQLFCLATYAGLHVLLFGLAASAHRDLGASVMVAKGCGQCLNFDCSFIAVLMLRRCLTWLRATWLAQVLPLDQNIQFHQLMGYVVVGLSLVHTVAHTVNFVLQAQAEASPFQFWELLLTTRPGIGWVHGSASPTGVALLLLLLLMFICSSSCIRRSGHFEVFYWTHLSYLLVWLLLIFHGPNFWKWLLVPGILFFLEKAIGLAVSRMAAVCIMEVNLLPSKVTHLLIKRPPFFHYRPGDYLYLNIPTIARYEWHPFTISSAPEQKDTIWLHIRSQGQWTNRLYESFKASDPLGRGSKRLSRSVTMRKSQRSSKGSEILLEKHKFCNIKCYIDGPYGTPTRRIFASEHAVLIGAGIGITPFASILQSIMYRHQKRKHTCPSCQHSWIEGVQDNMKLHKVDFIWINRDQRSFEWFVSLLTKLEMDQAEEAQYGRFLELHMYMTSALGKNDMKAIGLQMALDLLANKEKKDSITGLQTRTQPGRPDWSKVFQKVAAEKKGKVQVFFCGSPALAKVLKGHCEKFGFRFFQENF

Structure (SMILES) | z-score [1] | composite z-score [2] | z-score [3] | z-score [4] | z-score [5] | z-score [6] | z-score [7] | z-score [8] | z-score [9] | z-score [10]
CC(C)=CCCC(C)=CCON=C1[C@H]2CCn3c(=O)n(Cc4cc5c(cc4Cl)OCO5)c(=O)n3[C@H]2[C@H](O)[C@@H]2O[C@H]12 | -0.939 (inactive) | -0.0559 | 1.34 (inactive) | 0.722 (inactive) | 0.555 (inactive) | 0.38 (inactive) | 0.181 | 0.594 (inactive) | -1.12 (inactive) | -0.711
CO[C@H]1COC(=O)[C@@H]2CCCN2C(=O)[C@@H](C)COC(=O)CC=C[C@@H]1C | 0.737 (inactive) | -0.198 | 0.464 (inactive) | 0.279 (inactive) | 0.61 (inactive) | 0.27 (inactive) | -0.552 | -0.281 (inactive) | 0.0546 (inactive) | -0.48
O=C1[C@H]2[C@H]3[C@H](O)[C@H](O)CC(=NOC[C@@H](O)COCc4ccco4)[C@@H]3CC[C@H]2C(=O)N1c1ccc(F)cc1F | -0.0233 (inactive) | -0.639 | 2.3 (inactive) | 0.537 (inactive) | 1.67 (inactive) | 0.405 (inactive) | -0.51 | -1.37 (inactive) | 0.523 (inactive) | -0.579
CO[C@H]1COC(=O)[C@H](C)NC(=O)[C@@H](C)COC(=O)CC=C[C@@H]1C | 0.66 (inactive) | -0.251 | 0.945 (inactive) | 0.54 (inactive) | 0.795 (inactive) | 0.465 (inactive) | 0.0768 | -0.835 (inactive) | 0.412 (inactive) | 0.193
O=C1C2C=CC(C(O)c3ccc([N+](=O)[O-])cc3)N(Nc3ccc([N+](=O)[O-])cc3)C2C(=O)N1c1ccccc1 (stereo not given) | -1.39 (inactive) | 0.446 | 12.9 (active) | 1.96 (inactive) | 0.958 (inactive) | 1.02 (inactive) | -0.922 | -1.24 (inactive) | -2.87 (inactive) | -2.36
CC(C)[C@@H](OCc1ccccc1)[C@H](C)C=NOC[C@@H](C)[C@H](OCc1ccccc1)C(C)C | 0.52 (inactive) | 0.233 | 0.641 (inactive) | 0.369 (inactive) | -0.423 (inactive) | -0.222 (inactive) | -0.591 | -0.537 (inactive) | -0.184 (inactive) | -0.948
CC(C)=NOCc1cccc(-c2cc(-c3ccccc3)no2)c1 | -1.79 (inactive) | 0.194 | 0.648 (inactive) | -0.166 (inactive) | -0.532 (inactive) | -0.388 (inactive) | -0.947 | 1.21 (inactive) | 0.439 (inactive) | -0.0547
Cc1ccc(F)cc1S(=O)(=O)N[C@@H]1CCN(Cc2ccc(CC(C)C)cc2)C1 | -19.2 (active) | -0.146 | 2.71 (inactive) | 0.63 (inactive) | 0.233 (inactive) | 0.916 (inactive) | -0.647 | -0.0569 (inactive) | -1.44 (inactive) | -4.02
COc1ccc([Si](C)(C)[C@H]2[C@H](CCO)O[C@@]3(C(=O)N(Cc4cccc(NC(=O)[C@H](C)O)c4)c4ccccc43)[C@@H]2C)cc1 | 0.868 (inactive) | 0.19 | 19.7 (active) | 5.46 (inactive) | 0.334 (inactive) | 1.8 (inactive) | 0.993 | -4.7 (inactive) | 0.621 (inactive) | -1.31
Cc1ccc(S[C@]2(C(=O)O)CC(=O)N(Cc3ccccc3)[C@@H]2c2ccc(CO)cc2I)cc1 | -0.308 (inactive) | 0.157 | 13.9 (active) | 2.07 (inactive) | 1.47 (inactive) | 0.842 (inactive) | -0.31 | 1.71 (inactive) | -2.26 (inactive) | 0.38
CN(C)CCCNC(=O)[C@@H]1c2ccccc2C(=O)N(Cc2cc(F)cc(C(F)(F)F)c2)[C@H]1c1ccc(CO)cc1 | -0.72 (inactive) | -0.0818 | 1.88 (inactive) | 0.382 (inactive) | 2.38 (inactive) | 0.745 (inactive) | 0.269 | 0.547 (inactive) | -0.0177 (inactive) | -2.19
CCCCCCc1nc(CCCc2cc3c(c(CCCCCC)n2)[Si](C(C)C)(C(C)C)O[C@H]3c2ccccc2)cc2c1[Si](C(C)C)(C(C)C)O[C@H]2c1ccccc1 | -1.58 (inactive) | -0.244 | 0.963 (inactive) | 0.165 (inactive) | 0.97 (inactive) | 0.0888 (inactive) | -0.415 | -4.87 (inactive) | 0.859 (inactive) | -1.07
CC(C)=NOCc1ccc(-c2cc(-c3ccccc3)no2)cc1 | 0.433 (inactive) | -0.283 | 0.251 (inactive) | 0.367 (inactive) | -0.201 (inactive) | -0.0729 (inactive) | 0.321 | -2.54 (inactive) | 0.311 (inactive) | -0.0709
CC(=O)OC[C@H]1O[C@@H](ON=C[C@@H](C)[C@H](OCc2ccccc2)C(C)C)[C@H](OC(C)=O)[C@@H](OC(C)=O)[C@@H]1OC(C)=O | 0.319 (inactive) | 0.113 | 0.857 (inactive) | 0.536 (inactive) | 1.04 (inactive) | 0.22 (inactive) | 0.761 | -0.72 (inactive) | 0.404 (inactive) | -0.856
CC(C)=C1C(=O)C(c2ccccc2)=C2CN3C(=O)N(CCc4ccccc4)C(=O)[C@]3(Cc3ccc(F)cc3)[C@H]21 | -2.71 (inactive) | 0.318 | 20.9 (active) | 4.68 (inactive) | 1.48 (inactive) | 0.813 (inactive) | -0.51 | -0.578 (inactive) | -1.03 (inactive) | -1.11
CO[C@H]1COC(=O)CC=C[C@H](C)[C@@H](NS(=O)(=O)c2ccc(C)cc2)COC(=O)CC=C[C@@H]1C | -1.05 (inactive) | -0.194 | 0.0723 (inactive) | -1.13 (inactive) | 0.157 (inactive) | -0.592 (inactive) | 5.19 | 0.0288 (inactive) | 0.256 (inactive) | 0.622
